# In the library only some 6.1% were active in any assay of this set; here they are far more common.
# D1 antag: antagonists of human D1 dopamine receptor; P21728; HEK293 TREx D1 cells, calcium flux, dopamine EC80; stronger effect = lower value; activity change, negative = inhibition, % at 10 µM; 3.2% of 360,000 active; AID 504652; in the data active = activity change below about -30%; note: % is set by controls: 0 for no effect and ±100 for the full control effect
#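 Using tetracycline-induced force-coupled D1 Hek293 cells and a calcium dye, signals were followed for 180 s after compound, then for 180 s after EC80 dopamine, to detect inhibitors.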
# DRD3 antagonist: antagonists of human D3 dopamine receptor; P35462; D3R cells, DiscoveRx beta-arrestin luminescence, antagonist mode; stronger effect = lower value; max response, negative = inhibition, %; 2.5% of 360,000 active; in the data active = max response below about -50%; inconclusive = no clear call, values can overlap the other calls; note: % is set by controls: 0 for no effect and ±100 for the full control effect
# Target sequence (P35462 whole entry, looked up): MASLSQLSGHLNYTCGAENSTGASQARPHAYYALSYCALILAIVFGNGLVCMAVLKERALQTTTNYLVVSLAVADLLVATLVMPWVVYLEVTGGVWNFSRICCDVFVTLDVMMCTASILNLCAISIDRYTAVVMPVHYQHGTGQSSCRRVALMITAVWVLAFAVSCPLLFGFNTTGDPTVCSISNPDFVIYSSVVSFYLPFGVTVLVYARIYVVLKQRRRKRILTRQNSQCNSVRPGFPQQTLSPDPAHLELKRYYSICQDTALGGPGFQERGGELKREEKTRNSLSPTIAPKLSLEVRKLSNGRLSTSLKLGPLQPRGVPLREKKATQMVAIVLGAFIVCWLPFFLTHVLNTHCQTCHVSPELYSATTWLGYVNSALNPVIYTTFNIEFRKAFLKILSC
#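 Cells expressing the human receptor were seeded at 1500 cells/well, incubated overnight at 37 degrees C in 5% CO2, then exposed to library compounds with dopamine controls for 90 minutes at 37 degrees C before luminescent detection.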
# D1 PAM: enhances dopamine response at the human D1 receptor. P21728. HEK293 TREx D1 cells, calcium flux, dopamine EC20 potentiation. potentiation, % at 10 µM. AID 504651. 0.036% of 360,000 active; in the data active = potentiation above about 30%; note: 0% is about no effect
# D3 ag: D3 dopamine receptor (human) agonism; D3R DiscoveRx beta-arrestin cells, luminescence, 90 min; P35462; AID 652048; max activation, %; 0.58% of 410,000 active; in the data active = max activation above about 30%; note: 0% is about no effect
#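 Agonist mode: compounds and dopamine controls were applied to plated cells for 90 min at 37 degrees C after an overnight attachment at 1500 cells/well. Luminescent read-out followed 30 - 60 minutes at room temperature with DiscoveRx detection reagent.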
# D1 agonist: human D1 receptor agonism; AID 504660; HEK293 T-REx D1 cells, calcium flux, agonist mode; activation, % at 2 µM; 1% of 360,000 active; P21728; in the data active = activation above about 30%; note: 0% is about no effect
#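 Tetracycline-induced HEK293 TREx D1 cells, force-coupled to calcium signalling, were dye-loaded with a no-wash calcium kit. Compound was pin-added after a 10 s baseline. Fluorescence was read kinetically at 1 cycle/s for 180 s, with calcium rises flagged as agonism.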
# Numbers without * were called inactive; u = inconclusive; x = no result shown.
SMILES,D1 antag,DRD3 antagonist,D1 PAM,D3 ag,D1 agonist
COc1ccc(CNC(=O)CCc2c(C)nn(-c3ccc(N4CCCC4)nn3)c2C)c(OC)c1,2.4,x,-2.6,0.5,0.7
COc1ccc(Br)cc1CN1CCN(C(=O)c2ccc(OC)c(OC)c2)CC1,-3.9,-20.2,-6.8,-17.5,-0.1
COc1cccc(NS(=O)(=O)c2c(C)nc3sccn3c2=O)c1,-42.6*,2.8,0.1,2.4,7.8
CCc1ccc(OCC(=O)N(Cc2ccco2)Cc2ccccc2Cl)cc1,0.5,x,-2.5,-3.9,25.3
Cc1c2cnn(-c3ccccc3)c(=O)c2c(C)n1CCCC(=O)Nc1ccc(F)cc1F,0.4,x,-2.8,0.1,-2.1
CC(C)CN(C(=O)CSc1nnc(-c2ccco2)o1)c1c(N)n(Cc2ccccc2)c(=O)[nH]c1=O,-38.0*,4.0,-6.5,8.3,-0.4
CCOC(=O)c1ccc2c(c1)N(Cc1cccc(C(F)(F)F)c1)C(=O)c1ccccc1S2(=O)=O,-51.2*,x,-1.3,8.2,8.7
Cc1ccc(-c2cc(C(=O)OCC(=O)c3ccccc3)c3cccc(Cl)c3n2)cc1,2.9,x,0.1,-7.8,4.7
O=C(Nc1nnc(-c2cccs2)o1)c1cccc(C(F)(F)F)c1,-50.0*,20.8,x,3.5,26.0
COc1ccc(NC(=O)C(C)Oc2ccc(/C(C)=N\O)cc2)cc1 (configuration not stated),-1.4,17.9,-1.6,2.9,51.3*
O=C(NCCN1CCC(n2c(=O)[nH]c3ccccc32)CC1)c1cccc2c1-c1ccccc1C2=O,x,0.0,x,-13.6,x
CN(C)NC(=S)Nc1cccc(C(F)(F)F)c1,-15.7,6.2,-16.2,-7.3,0.4
O=C(CCC1COc2ccccc2O1)Nc1cccnc1 (configuration not stated),-9.5,24.7,-2.5,33.2*,7.3
COc1ccc(-c2nn(C)c3sc(C(=O)NCCN(C)C)cc23)cc1OC,0.1,2.4,5.6,-1.8,-0.2
Cc1cc(N2CCN(C)CC2)nc2ccc(NC(=O)c3ccc4c(c3)OCO4)cc12,-6.4,-75.7*,-7.7,-6.0,2.7
CCOC(=O)CN1C(=O)S/C(=C/c2ccc3c(c2)n(C)c(=O)n3C)C1=O,5.6,-0.2,0.9,5.7,1.4
O=C(NCCCN1CCOCC1)c1c(F)cccc1F,-7.5,-12.7,0.6,-5.3,0.8
COc1ccc(NC(=O)Nc2ccccc2F)cc1,3.1,6.9,-1.8,7.9,-1.1
CN(Cc1ccccc1F)C(=O)c1ccc(Oc2ccccc2)cc1,-31.2*,-7.0,-8.8,0.1,2.8
O=C(CS(=O)(=O)c1c[nH]c2ccccc12)N1CCCc2ccccc21,-49.9*,9.0,-3.4,-3.9,-2.2
Cc1cccc2c1-c1sc(C(=O)N(C)c3cccc(C(F)(F)F)c3)cc1CO2,30.7,x,-8.1,-9.6,6.2
CC(C)(C)NNC(=S)Nc1cccc(C(F)(F)F)c1,-6.4,11.3,1.3,7.4,1.0
COc1ccc2oc(=O)cc(CN3CCN(Cc4ccccc4)CC3)c2c1,-9.4,-54.0*,0.1,-45.3,1.3
O=C(CC1N=C2c3ccccc3N=C(SCc3cccc(Cl)c3)N2C1=O)NC1CCCCC1 (configuration not stated),-10.7,x,-0.1,8.0,0.9
C=CCN1C(=O)/C(=C/c2ccc(O)c(OC)c2)S/C1=N/c1nccs1,-2.6,-17.1,6.7,5.2,129.7*
SMILES,D1 antag,DRD3 antagonist,D1 PAM,D3 ag,D1 agonist
CCOC(=O)c1ccc(NC(=O)C2=C(C)C(=O)OC23CCN(C(C)C)CC3)cc1,5.8,x,-3.0,3.2,2.7
COc1ccc(C(=O)C2CCCN(Cc3c[nH]c4ccccc34)C2)c(OC)c1 (configuration not stated),-22.0,-96.0*,-6.6,-13.1,22.1
CCc1ccc(C2CC(=O)c3c([nH]c(C(=O)OCCOc4ccccc4)c3C)C2)cc1 (configuration not stated),-15.9,x,-2.1,3.6,6.8
CC(=O)NC(CC(=O)NC(C)c1ccc(Cl)cc1Cl)c1ccccc1 (configuration not stated),11.3,-50.7*,-1.6,-19.0,0.2
Cc1ccc(CSCc2ccc(C(=O)NCCc3ccc(Cl)cc3)o2)cc1,-41.4*,x,-2.6,-0.6,25.4
O=C(N/N=C/c1c(F)cccc1Cl)c1ccc(Cn2cc(Br)cn2)o1,-10.7,-22.6,1.0,-23.7,10.4
CC(=O)c1ccc(NC(=O)c2cc(-c3ccc(Cl)c(Cl)c3)on2)cc1,3.2,x,-0.5,6.4,5.1
CSC1=NCCN1C(=O)Cc1ccc(Cl)cc1,23.5,27.2,x,3.5,1.6
Clc1ccc2c(N/N=C/c3ccc(Br)cc3)ccnc2c1,-43.4*,-16.9,-7.3,-4.2,7.6
COc1ccc(CN2CCN(Cc3c[nH]c4ccccc34)CC2)c(OC)c1,x,-73.8*,x,-4.6,x
Cc1ccc(CSC2=Nc3ccccc3C3=NC(CCC(=O)N4CCN(c5ccccc5)CC4)C(=O)N23)cc1 (configuration not stated),-13.3,x,-1.6,-7.0,1.1
Cc1ccc(SCCNC(=O)CN(c2cccc(C)c2C)S(C)(=O)=O)cc1,2.8,x,-3.0,5.4,10.8
Cc1ccc(C(=O)OCC(=O)Nc2ccc3c(c2)OCO3)cc1S(=O)(=O)N1CCOCC1,-76.8*,17.6,-1.8,1.8,-1.5
Cc1ccc(CCNC(=O)CN(c2ccc(C(C)C)cc2)S(=O)(=O)c2c(C)nn(C)c2C)cc1,-4.7,x,-1.9,-9.8,3.1
C/C(=N\NC(=O)c1ccc(Cn2cc(Br)cn2)o1)c1cccc(NC(=O)C(C)(C)C)c1,-19.0,38.2,-4.0,18.2,5.1
CCOc1ccc(N(CC)S(=O)(=O)N2CCCC(C(=O)NCCc3ccccc3OC)C2)cc1 (configuration not stated),2.1,x,-4.5,-11.9,5.6
Cc1ccc([C@H]2Nc3ccc(S(=O)(=O)Nc4cccc(Cl)c4C)cc3[C@H]3C=CC[C@H]32)cc1,4.5,x,-0.5,15.4,3.9
Cc1ccc(NC(=O)COc2ccccc2)c(NC(=O)c2ccccc2C)c1,x,20.0,x,1.2,x
CC1(C)CC(C(=O)Nc2ccccc2)C(=O)O1 (configuration not stated),x,-5.8,x,11.7,x
COc1cccc(/C=N/NC(=O)NC23CC4CC(CC(C4)C2)C3)c1O,x,-61.8*,x,-16.1,x
Cc1cc(NC(=O)c2cnc3c(-c4ccccc4)c(C)nn3c2C)ccc1Br,-8.3,x,-6.9,34.0*,6.2
O=C(Nc1ccccc1)c1ccc(Nc2c([N+](=O)[O-])cc([N+](=O)[O-])c3ccccc23)cc1,-3.4,-67.5*,-4.5,-12.7,4.3
COc1ccc(C(=O)Nc2ccc3nc(SCC(=O)N(C)c4ccccc4)sc3c2)cc1,-2.9,x,4.1,4.7,32.0*
COc1ccc(OC2(C)CCN(Cc3ccc(-c4ccccc4)o3)C2)cc1 (configuration not stated),x,-127.9*,x,-17.8,x
